From PubChem
HEK cytotox = kills HEK 293 cells; AID 1345083; HEK 293 viability, ATP luminescence (CellTiter-Glo), 48-72 h; Potency, µM (top dose mostly 115 µM), actives largely listed as inhibitors; hit rate 6.6% among 94,000; also: nearly all actives have a fitted effect of over 60% in size
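HEK 293 seeded at 250 cells/well receive compound via pintool. After 48 or 72 hr at 37 degree Celsius, 5% CO2 and 95% humidity, CellTiter-Glo is dispensed and luminescence read following 10 min at room temperature.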
NIH3T3 tox = NIH 3T3 cell cytotoxicity. NIH 3T3 viability, CellTiter-Glo ATP luminescence, 48-72 h. Potency, µM (doses to about 96.7 µM), actives largely listed as inhibitors. hit rate 4.3% among 94,000. AID 1345082; also: nearly all actives have a fitted effect of over 55% in size
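ATP-dependent luminescence (CellTiter-Glo) served as the viability signal for NIH 3T3 cells treated with compound for 48 or 72 hr at 37 °C.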
hNpr1 antagonist = antagonists of human natriuretic peptide receptor Npr1; P16066; HEK293 hNpr1 GloSensor cGMP, ANP-stimulated luminescence; Potency, µM (top dose mostly 46.3 µM), usual class: inhibitors; hit rate 1.6% among 76,000; calls by dose curve; also: nearly all actives have a fitted effect of over 60% in size
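Compound pre-incubated 30 min at room temperature on GloSensor-loaded HEK293 cells stably carrying hNpr1 and the pGS-40F cGMP biosensor. Stimulation uses hNppA at 0.1 nM final; luminescence is taken at baseline and 20 min post-agonist.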
GPT2 inh = inhibitors of human GPT2 alanine aminotransferase; AID 1671188; hit rate 0.25% among 100,000; Q8TD30; Recombinant GPT2, coupled pyruvate oxidase/HRP Amplex Red fluorescence; Potency, µM (top dose mostly 57.7 µM), usual class: inhibitors; also: nearly all actives have a fitted effect of over 60% in size
Target sequence (Q8TD30 whole entry, looked up): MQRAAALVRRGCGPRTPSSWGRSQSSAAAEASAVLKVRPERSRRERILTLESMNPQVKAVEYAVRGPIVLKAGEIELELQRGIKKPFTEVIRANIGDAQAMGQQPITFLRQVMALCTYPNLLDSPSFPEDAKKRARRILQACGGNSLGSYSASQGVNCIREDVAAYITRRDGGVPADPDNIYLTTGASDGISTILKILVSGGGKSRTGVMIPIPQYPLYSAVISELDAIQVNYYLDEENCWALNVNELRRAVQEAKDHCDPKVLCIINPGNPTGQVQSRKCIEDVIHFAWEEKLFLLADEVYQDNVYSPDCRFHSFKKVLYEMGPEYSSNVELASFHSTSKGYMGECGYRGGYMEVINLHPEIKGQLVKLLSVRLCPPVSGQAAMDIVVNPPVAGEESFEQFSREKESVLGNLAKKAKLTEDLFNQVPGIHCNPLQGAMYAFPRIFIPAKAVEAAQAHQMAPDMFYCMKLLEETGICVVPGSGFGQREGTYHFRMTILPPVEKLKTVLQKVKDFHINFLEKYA
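Inhibition is scored from Amplex Red fluorescence generated when pyruvate oxidase and HRP act on pyruvate released by GPT2. Reactions contain 10ng/uL enzyme, 250uM a-KG and 2mM L-alanine and run 30 min at room temperature.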
Luciferase inh = Photinus pyralis luciferase inhibition | purified P. pyralis luciferase, luminescence, biochemical | Potency, µM (highest dose often 115 µM), actives largely listed as inhibitors | hit rate 2.5% among 76,000 | AID 1347043; also: nearly all actives have a fitted effect of over 65% in size
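Purified 10nM P. pyralis luciferase with 10uM D-luciferin and 10uM ATP in 50mM Tris acetate pH 7.5, 10mM Mg acetate, 0.01% Tween-20, 0.05% BSA. qHTS titration; luminescence read by CCD imager.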
Numbers stand for hits; ! = not confirmed by another sample. Sampled rows, rich in hits. Any-hit rate of the full collection: about 10%. Unless noted, calls follow the shape of the dose curve; as a rule, active = well fitted curve in the direction sought with a large enough effect; inconclusive = small, poorly fitted or top-dose-only effect, or another doubt; inactive = no such curve, though single readings can be large; an effect the other way counts as inactive or inconclusive.

`COc1cccc(CNC(=O)C2CCN(c3nccc(Nc4ccccc4F)n3)CC2)c1` gave HEK cytotox inconclusive, NIH3T3 tox inconclusive and GPT2 inh inactive.
Screening Cc1nn(-c2ccccc2)c2c1C(C1CC1)N(C1CN(C(=O)C3CCCC3)C1)C2=O (centres undefined) returned HEK cytotox 45µM and NIH3T3 tox 35µM.
COCCN1CCOc2nc(-c3cc(F)ccc3OC)ncc2C1=O was read as HEK cytotox inconclusive, NIH3T3 tox inconclusive, hNpr1 antagonist inactive, GPT2 inh inactive and Luciferase inh inactive.
CCOc1ccc(C(=O)NC2CCCN(c3cc(-c4ccccc4)[nH]n3)C2)cc1OCC (centres undefined) was read as HEK cytotox 32µM, NIH3T3 tox inconclusive, hNpr1 antagonist inactive, GPT2 inh inactive and Luciferase inh inactive.
For O=C(O)c1ccc(CN2CC(COc3ccccc3)C3(C2)CN(c2ccccc2)C3)cc1 (centres undefined) the results were HEK cytotox inconclusive, NIH3T3 tox inactive, hNpr1 antagonist inactive, GPT2 inh inactive and Luciferase inh inactive.
For O=C(NCc1ccc(F)cc1)c1cn2cc(-c3ccccc3)sc2n1 the results were HEK cytotox 79.4µM, NIH3T3 tox inconclusive and GPT2 inh inactive.
`O=c1n(-c2ccc(C(F)(F)F)cc2)nc2n1CCN(Cc1cccc3ccccc13)C2` gave HEK cytotox 28.2µM!, NIH3T3 tox inconclusive, hNpr1 antagonist inactive, GPT2 inh inactive and Luciferase inh inactive.
For CN1CC2(CCN(C(=O)Nc3ccc4c(c3)OCCO4)CC2)CC1C(=O)N1CCOCC1 (centres undefined) the results were HEK cytotox inactive, NIH3T3 tox inactive, hNpr1 antagonist inactive, GPT2 inh inactive and Luciferase inh inconclusive.
Screening O=C(c1cccc(Cl)c1)N1CCN(CCn2nc3n(c2=O)CCCC3)CC1 returned HEK cytotox inactive and NIH3T3 tox inactive.
Screening Cc1ccc(C(=O)N2CCC(N3CCOC3=O)CC2)cc1 returned HEK cytotox inactive, NIH3T3 tox inactive and GPT2 inh inactive.
For COc1ccccc1C(=O)N1CCC(N2C(=O)c3c(c(C)nn3-c3ccccc3)C2C)CC1 (centres undefined) the results were HEK cytotox 40µM and NIH3T3 tox inconclusive.
For O=C(c1cccc(O)c1)N1CC(CNc2ccccc2)C2(C1)CN(c1ccccc1)C2 (centres undefined) the results were HEK cytotox 63µM, NIH3T3 tox 50µM, hNpr1 antagonist inactive, GPT2 inh inactive and Luciferase inh inactive.
Screening Cc1noc2c(N3CCOCC3)cc(-c3cccnc3)nc12 returned HEK cytotox inactive, NIH3T3 tox inconclusive, hNpr1 antagonist inactive, GPT2 inh inactive and Luciferase inh inactive.
O=C(NCCCc1ccccc1)C1CCN(C(=O)c2ncn3c2COC(c2ccccc2)C3)CC1 (centres undefined) was read as HEK cytotox inactive, NIH3T3 tox inactive, hNpr1 antagonist inactive, GPT2 inh inconclusive and Luciferase inh 15.8µM.
Screening COc1ccc(CN2CCCC(c3cc(=O)[nH]c(C)n3)C2)c(OC)c1C (centres undefined) returned HEK cytotox 45µM, NIH3T3 tox inconclusive, hNpr1 antagonist inactive, GPT2 inh inactive and Luciferase inh inactive.
`CC1(c2ccccc2)N(Cc2ncccn2)C(=O)OC12CCN(C(=O)Cc1ccc3c(c1)OCO3)CC2` (centres undefined) gave HEK cytotox inactive, NIH3T3 tox 40µM, hNpr1 antagonist inactive, GPT2 inh inactive and Luciferase inh inactive.
`CSc1ccc(NC(=O)c2ccc3c(c2)N(C)C2CCCCN2C3=O)cc1` (centres undefined) gave HEK cytotox inconclusive, NIH3T3 tox inconclusive, hNpr1 antagonist inactive, GPT2 inh inactive and Luciferase inh 44.7µM.
`COc1ccc(-c2noc([C@@H]3C[C@H](NCc4cccc(C#N)c4)CN3C)n2)cc1` gave HEK cytotox inconclusive, NIH3T3 tox inconclusive, hNpr1 antagonist inactive, GPT2 inh inactive and Luciferase inh 40µM.
For COc1ccc(-c2cnc3[nH]cc(CC(=O)N(C)C)c3c2)cc1 the results were HEK cytotox inconclusive, NIH3T3 tox 13µM, hNpr1 antagonist inconclusive, GPT2 inh inactive and Luciferase inh 22µM.
CC(C)NC(=O)C1CCCN(Cc2cccc(-c3ccc(F)cc3F)c2)C1 (centres undefined) was read as HEK cytotox 35µM, NIH3T3 tox inconclusive and GPT2 inh inactive.
For COc1ccc(C(=O)N2CCCn3nc(C)c(-c4ccccc4C(C)C)c32)cn1 the results were HEK cytotox inactive, NIH3T3 tox inconclusive, hNpr1 antagonist inactive, GPT2 inh inactive and Luciferase inh inactive.
Screening CC(C)(CC(=O)O)CC(=O)N[C@H]1CO[C@H]2[C@@H]1OC[C@@H]2n1nnnc1Oc1ccc2c(c1)OCO2 returned HEK cytotox inactive, NIH3T3 tox inactive, hNpr1 antagonist inactive, GPT2 inh inactive and Luciferase inh inactive.
For Cc1cc2nc3n(c(=O)c2n1CC(=O)Nc1ccccc1)CCCC3 the results were HEK cytotox inactive, NIH3T3 tox inactive, hNpr1 antagonist inactive, GPT2 inh inactive and Luciferase inh inactive.
Screening O=C1NCc2ccccc2CC12CCCN2Cc1ccnc2ccccc12 (centres undefined) returned HEK cytotox inconclusive, NIH3T3 tox inconclusive and GPT2 inh inactive.
Screening CCNC(=O)c1coc(COc2ccc3c(c2)C(c2cccc(C)c2)N(C(=O)C2CC2)CC3)n1 (centres undefined) returned HEK cytotox inconclusive, NIH3T3 tox inconclusive, hNpr1 antagonist inconclusive, GPT2 inh inactive and Luciferase inh inactive.
CN(c1ccccc1)c1cc(=O)c2ccnc(-c3ccncc3)c2o1 was read as HEK cytotox inactive, NIH3T3 tox 25µM, hNpr1 antagonist inactive, GPT2 inh inactive and Luciferase inh inactive.
For Cc1noc(C)c1-c1cc2c(cc(-c3ccccc3)n2C)c(-c2cnn(C)c2)n1 the results were HEK cytotox 20µM, NIH3T3 tox 11µM, hNpr1 antagonist inactive, GPT2 inh inactive and Luciferase inh inactive.
For CNC(=O)c1cc(C)nc2onc(C3CCN(C(=O)N(C)C)CC3)c12 the results were HEK cytotox inactive and NIH3T3 tox inactive.
`O=C(Nc1cccc(-c2nnc3n2CCCC3)c1)c1ccc(Cl)cc1` gave HEK cytotox inconclusive, NIH3T3 tox inconclusive, hNpr1 antagonist inactive, GPT2 inh inactive and Luciferase inh inconclusive.
For CCN1CCN(c2ccc(Nc3cc(N(C)C(=O)Nc4c(Cl)c(OC)cc(OC)c4Cl)ncn3)cc2)CC1 the results were GPT2 inh 8.9µM.
Screening CN1Cc2ccc(NCc3ccccc3)nc2C(C)(C(=O)NCc2cccs2)C1 (centres undefined) returned HEK cytotox inconclusive, NIH3T3 tox 79µM, hNpr1 antagonist inactive, GPT2 inh inactive and Luciferase inh inactive.
For COc1ccc(CN2Cc3cc(NC(=O)c4ccc5c(c4)OCO5)ccc3OC(C)C2=O)cc1 (centres undefined) the results were HEK cytotox 22.4µM, NIH3T3 tox inconclusive, hNpr1 antagonist inactive, GPT2 inh inactive and Luciferase inh inactive.
COc1ccccc1-c1nc(-c2c(C)noc2C)cc2[nH]c(C)cc12 was read as HEK cytotox inconclusive, NIH3T3 tox 25µM, hNpr1 antagonist inactive, GPT2 inh inactive and Luciferase inh inactive.
`COc1ccc(-c2ccc3c(c2)C(=O)N2C[C@@H](NS(=O)(=O)c4ccc(F)cc4)C[C@H]2C(=O)N3)c(OC)c1` gave HEK cytotox 28µM, NIH3T3 tox inconclusive, hNpr1 antagonist inactive, GPT2 inh inconclusive and Luciferase inh inactive.
